A selection: hits, their analogues and other compounds. The true share with any hit is near 3.5%.
MITF primary = inhibitors of human MITF | inhibition, % at 2.6 µM | AlphaScreen MITF homodimerization, bead proximity signal | 650,000 tested, 0.91% active | O75030; in the data active means inhibition above about 50%;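 further: 0% = vehicle wells with protein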
GPR151 ag = activates the human receptor GPR151 | Q8TDV0 | PathHunter beta-arrestin GPR151 cells, luminescence | activation, % at 11.2 µM | 650,000 tested, 1% active | AID 1508602; in the data active means activation above about 4.9%;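 further: 0% = median of compound wells and 100% = cells with positive control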
Target sequence (Q8TDV0 whole entry, looked up): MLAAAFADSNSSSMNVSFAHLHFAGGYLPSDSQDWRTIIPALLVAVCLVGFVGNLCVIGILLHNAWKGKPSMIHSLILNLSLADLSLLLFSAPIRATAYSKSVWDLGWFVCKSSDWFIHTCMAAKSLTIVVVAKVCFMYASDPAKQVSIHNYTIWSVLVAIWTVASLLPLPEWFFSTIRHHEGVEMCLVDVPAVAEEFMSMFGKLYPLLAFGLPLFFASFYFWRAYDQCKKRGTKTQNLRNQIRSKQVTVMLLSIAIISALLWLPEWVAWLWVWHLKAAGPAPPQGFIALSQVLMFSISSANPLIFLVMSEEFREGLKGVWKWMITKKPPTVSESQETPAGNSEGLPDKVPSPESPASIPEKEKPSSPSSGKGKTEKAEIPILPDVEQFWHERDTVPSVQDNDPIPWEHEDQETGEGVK
TEAD-YAP block = TEAD-YAP interaction inhibition; HEK-TIYL cells, TEAD-Gal4/YAP UAS-luciferase luminescence; inhibition, % at 9.12 µM; 640,000 tested, 1.4% active; in the data active means inhibition above about 32%;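 further: 0% = median of test compound wells and 100% = reference inhibitor wells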
FBW7 act = activators of human E3 ligase FBW7; Q969H0; AlphaScreen FBW7–phospho-cyclin E peptide binding, activator screen; normalized activity (activation), % at 26.1 µM; 650,000 tested, 0.13% active; in the data active means normalized activity above about 1.9%;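 further: purified mutant Fbw7 with reduced substrate affinity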
Numbers without * were called inactive.

SMILES | MITF primary | GPR151 ag | TEAD-YAP block | FBW7 act
COc1cccc(/C=N/NC(=S)Nc2cccc(C(=O)O)c2)c1O | 111.7* | -9.0 | 60.5* | -0.1
COc1ccc(CCNc2nc(-c3ccc(OC)cc3)nc3c2ncn3C(C)C)cc1 | 0.0 | 0.7 | -1.0 | -0.1
COc1ccc(C(=O)Nn2c(SCC(=O)N3CCC(C)CC3)nc3ccccc3c2=O)cc1 | 7.1 | 1.4 | 82.4* | 0.2
O=C(CN1CCC(NC(=O)NC2CCCCC2)CC1)Nc1cccc(Cl)c1Cl | 5.5 | 2.4 | -2.3 | 0.3
O=c1c2ccccc2ncn1-c1ccc([N+](=O)[O-])cc1[N+](=O)[O-] | 13.2 | -0.9 | 49.3* | 0.0
COc1ccccc1C1=N/C(=C\c2ccc([N+](=O)[O-])cc2)C(=O)O1 | -3.9 | -1.5 | -5.3 | 0.0
Cc1ccc(-n2c(C)cc(C(=O)COC(=O)c3ccc[nH]c3=O)c2C)cc1 | 10.0 | 0.3 | -30.1 | -0.1
CN1CCN(C(=O)c2ccc(-c3nc(NCc4nc5ccccc5[nH]4)c4ncn(-c5ccsc5)c4n3)cc2)CC1 | -6.5 | -1.1 | 58.5* | 0.3
CCCc1ccc(C(=O)Nc2cnc3ccccc3c2)cc1 | 11.7 | -5.2 | 70.4* | 0.0
COc1ccc(CCNc2cc(N3CCN(CCO)CC3)ccc2[N+](=O)[O-])cc1OC | 9.8 | 2.1 | 63.6* | -0.2
CCn1c(=O)c2cc(C(=O)Nc3cc(OC)ccc3OC)sc2c2ccccc21 | -8.1 | -0.2 | 5.8 | -0.1
COc1ccc(/C=C/C(=O)c2cccc(OC)c2)cc1 | -0.5 | -0.6 | -15.6 | -0.1
COc1ccc(CNc2c(-c3ccc(O)cc3O)nc3cnccn23)cc1 | -4.0 | -0.1 | 64.6* | -0.1
COc1ccc(CN2CCN(C(=O)c3ccc(S(=O)(=O)c4ccc(F)cc4)c([N+](=O)[O-])c3)CC2)c(OC)c1OC | -10.6 | -0.5 | 42.8* | 0.3
CC(=O)Nc1nc(-c2ccc3c(c2)CCO3)cs1 | 4.8 | -1.8 | -57.5 | -0.1
CCC(=O)NC(c1ccc(N(C)C)cc1)c1ccc2cccnc2c1O (configuration not stated) | 35.0 | -0.2 | 68.6* | -2.0
O=C(Nc1ccccc1NC(=O)c1cc2cc(Br)ccc2oc1=O)c1ccc(C(F)(F)F)cc1 | -3.5 | -0.3 | 1.3 | 0.0
CC(=O)Nc1nc2ccccc2n1Cc1ccccc1Cl | 9.4 | 0.7 | 32.6* | -0.2
COc1ccc(C2CC(=O)C3=C(C2)NC(C)=C(C(=O)OC2CCCC2)C3c2cccc(Cl)c2)cc1OC (configuration not stated) | -8.0 | 1.6 | 29.6 | 0.1
COC(=O)c1ccc2c(c1)C(=O)/C(=C/c1cccc(O)c1)O2 | 13.0 | -1.6 | 41.8* | -0.1
Oc1c(C(c2cccnc2)N2CCCC2)ccc2cccnc12 (configuration not stated) | 65.4* | 0.0 | 9.2 | -0.2
O=C(Cc1cn(-c2ccc(N3CCN(Cc4ccc5c(c4)OCO5)CC3)nn2)c2ccccc12)NCc1cccc(C(F)(F)F)c1 | 10.8 | 0.3 | 0.6 | 0.1
CCOC(=O)c1[nH]c(C)c(C(=O)Nc2cc(F)ccc2F)c1C | 14.5 | 0.1 | 41.9* | 0.0
O=C(c1ccc(S(=O)(=O)c2cccc(Cl)c2)c([N+](=O)[O-])c1)N1CCN(c2ccc(F)cc2)CC1 | 7.8 | 1.2 | 1.4 | 0.0
COc1ccc(-c2cn3c(C(=O)N4CCN(c5ccccc5OC)CC4)csc3n2)cc1 | 2.5 | -0.4 | -7.8 | -0.1
SMILES | MITF primary | GPR151 ag | TEAD-YAP block | FBW7 act
O=C(N/N=C/c1ccc(O)c(O)c1O)c1sc2ccccc2c1Cl | 60.8* | -1.0 | -0.8 | -0.7
COc1ccc(N2C(=O)N(c3ccccc3)C3CS(=O)(=O)CC32)cc1 (configuration not stated) | 5.1 | 1.9 | -0.4 | -0.1
O=C1CCC/C(=N\NC(=O)COc2cccc(F)c2)C1 | -14.4 | 0.3 | -1.3 | 0.1
CCOc1ccc(S(=O)(=O)Nc2ccc3nc(C)n(-c4ccc(F)cc4)c(=O)c3c2)c(OCC)c1 | 25.3 | -1.3 | 49.8* | 0.8
O=C1C(=C2C=CN(CCc3ccccc3)C=C2)C(=O)c2ccccc21 | -6.7 | -0.8 | -64.5 | -0.1
Oc1ccc(/C=N/NC(=S)NCCN2CCOCC2)c(O)c1 | 93.6* | 1.6 | -6.4 | -1.2
COc1ccc(CC(=O)Nc2cc(Nc3ccccc3C(N)=O)c(C(F)(F)F)cn2)cc1 | -2.2 | -1.7 | 98.0* | 0.2
O=C(Cc1ccc(Cl)cc1)Nc1ccc(C(=O)Nc2ccccc2[N+](=O)[O-])cc1 | 7.9 | -0.3 | 15.9 | 0.2
Cc1cccc(Nc2ncnc3c2cnn3-c2cccc(C)c2)c1 | 9.6 | 0.4 | -27.1 | 0.5
Cc1cccc(NC(c2ccncc2)c2ccc3cccnc3c2O)n1 (configuration not stated) | 113.4* | -1.4 | 68.2* | 0.0
CC1CCC(C(C)C)C(OC(=O)c2cc([N+](=O)[O-])ccc2Cl)C1 (configuration not stated) | -5.4 | 3.5 | 2.8 | 5.5*
COc1ccc(NC(=O)COC(=O)CC2CCCCC2)c([N+](=O)[O-])c1 | 18.5 | 4.0 | -1.4 | -0.4
